Hits are enriched below; roughly 7.5% of the tested compounds scored in any of these assays.
NPC1 promoter act – activators of NPC1 promoter | Huh7 NPC1 promoter luciferase reporter, 24 h | actives 2.4% (n = 320,000) | Potency, µM (doses to about 9.22 µM), inactives show top-dose activation, actives largely listed as activators; note: % of control where 0% means no effect; nearly all actives have a fitted effect of over 60% in size
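Cells: Huh7 expressing luciferase under the NPC1 promoter, 1500/well. Seeded 2 h, compound added, incubated 24 h at 37 °C. Luciferase reagent, 10 min ambient, then luminescence.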
FLuc counter – counter-screen for miR-21 project: firefly luciferase inhibitors or activators. P08659. purified FLuc, Km substrates, luminescence inhibition. Potency, µM (titrated, usually from 57.5 µM), inactives show top-dose activity change, negative = inhibition, most hits filed as inhibitors. actives 6.9% (n = 360,000);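 note: plate controls were vehicle for no effect and reference inhibitor for full effect; nearly all actives have a fitted effect of over 55% in size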
Target sequence (P08659 whole entry, looked up): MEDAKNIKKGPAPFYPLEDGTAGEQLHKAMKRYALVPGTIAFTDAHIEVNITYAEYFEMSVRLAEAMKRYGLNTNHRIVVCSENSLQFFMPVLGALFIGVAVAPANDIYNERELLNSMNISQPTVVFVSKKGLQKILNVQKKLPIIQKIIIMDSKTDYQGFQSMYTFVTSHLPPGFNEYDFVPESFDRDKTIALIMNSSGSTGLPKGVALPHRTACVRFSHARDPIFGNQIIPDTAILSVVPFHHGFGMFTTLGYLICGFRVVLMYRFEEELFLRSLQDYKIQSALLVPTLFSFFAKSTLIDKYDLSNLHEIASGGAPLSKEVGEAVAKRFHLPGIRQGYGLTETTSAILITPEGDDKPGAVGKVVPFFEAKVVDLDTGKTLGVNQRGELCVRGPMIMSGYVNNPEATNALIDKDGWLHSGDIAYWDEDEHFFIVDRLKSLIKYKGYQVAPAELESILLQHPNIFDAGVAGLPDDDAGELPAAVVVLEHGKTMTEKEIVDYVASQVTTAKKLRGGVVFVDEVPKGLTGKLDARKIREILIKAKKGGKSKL
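Biochemical qHTS of compounds, final roughly 60 µM downward over six points, against 10 nM purified firefly luciferase using Km concentrations of substrates (10 uM D-luciferin, 10 uM ATP) in Tris acetate pH 7.5 buffer; luminescence output.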
SMN2 splice enh – SMN2 splice variant enhancement; HEK293 SMN2-luciferase splicing reporter, luminescence, 30-36 h; Potency, µM (titrated, usually from 46.1 µM), inactives show top-dose activity change, positive = activation, most hits filed as activators; actives 2.8% (n = 210,000); AID 1458; note: % of control where 0% means no effect; nearly all actives have a fitted effect of over 55% in size
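qHTS luciferase splicing reporter: luminescence rises when SMN2 exon 7 is included in transfected HEK293 cells. Compound exposure lasted 30-36 h at 37C, with 4.5 mM final sodium butyrate as control, followed by a ONE-Glo read.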
Rab9 promoter act – activators of Rab9 promoter. actives 2.8% (n = 320,000). Potency, µM (top dose mostly 9.22 µM), without a hit: top-dose activation, negative = inhibition, most hits filed as activators. Huh7 Rab9 promoter-luciferase reporter, luminescence, 24 h; note: % of control where 0% means no effect; nearly all actives have a fitted effect of over 60% in size
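Luminescence from Amplite-detected luciferase (10 minutes, ambient) reports Rab9 promoter activation. Before that, stable Rab9-luciferase Huh7 cells (1500/well, reduced-serum OP-MEM I plus 10% FBS) were exposed to compound for 24 hours at 37C.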
Luc counter – Kinase-Glo luciferase inhibition (counter-screen). Kinase-Glo luciferase, ATP luminescence, 8 min. actives 0.28% (n = 200,000). Q27757. Potency, µM (doses to about 38.3 µM), for inactives: at the highest dose activity change, negative = inhibition, usual class: inhibitors; note: % is set by controls: 0 for no effect and ±100 for the full control effect; nearly all actives have a fitted effect of over 60% in size
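Compound is pinned into ATP-containing buffer (10 uM ATP, imidazole pH 7.2, 7 mM MgCl2). Kinase-Glo luciferase reagent is then added. Light output is recorded following an 8-min room-temperature incubation.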
ELG1 genotoxic – inducers of genotoxicity in HEK293T ELG1-luciferase cells; HEK293T ELG1-luciferase reporter, luminescence, 16 h; Potency, µM (top dose mostly 46 µM), inactives show at the highest dose activity change, positive = activation, actives largely listed as activators; actives 1.3% (n = 330,000); note: % of control where 0% means no effect; nearly all actives have a fitted effect of over 60% in size
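Luminescence read-out: rising ELG1-luciferase signal, reflecting elevated ELG1 protein under genetic stress, flags genotoxic compounds. Cells were treated for 16 hr at 37 °C before ONE-Glo detection.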
Starred values were filed as active, the others as inactive; ? = inconclusive; / = no result shown; [ ] = another dose, or the depositor's remark. Calls come from the whole dose curve; as a rule, active = well fitted curve in the direction sought with a large enough effect; inconclusive = small, poorly fitted or top-dose-only effect, or another doubt; inactive = no such curve, though single readings can be large; an effect the other way counts as inactive or inconclusive. Potency is the fitted concentration of half-maximal effect.

SMILES	NPC1 promoter act	FLuc counter	SMN2 splice enh	Rab9 promoter act	Luc counter	ELG1 genotoxic
COc1ccc(/C=C\c2onc(C)c2S(=O)(=O)N2CCC(C(=O)NCCC(C)C)CC2)cc1	-3%	1%	-10%	6.3µM*	3%	0%
CCCC(C)C(=O)Nc1ccc(C(N)=O)cc1 (stereo not given)	-3%	5%	17%	-3%	-1%	3%
CCOc1ccc(-n2cc(-c3ccccc3)c3c(NCCc4ccccc4)ncnc32)cc1	/	2%	/	/	/	/
Cc1ccc(OCC(=O)NNC(=S)NC(=O)C2CC2)c(C)c1	-5%	13µM*	/	-8%	/	8%
O=C(c1cccc(Cl)c1)N1CCN(c2ncnc3c2cnn3-c2ccccc2)CC1	-5%	-15%	-37%	-17%	-1%	-7%
CCOc1ccc(-n2nnnc2-c2nc3ccccc3s2)cc1	?	2.1µM*	-55%	2.5µM*	-5%	18µM*
O=C(O)c1ccc(-c2nc3ccccc3s2)o1	?	6µM*	/	?	/	12%
COC(=O)c1ccccc1NC(=O)CSc1ccc(C)cc1	-2%	-14%	4%	7%	0%	1%
CC(=O)Nc1cccc(-c2cn3ccc(C)cc3n2)c1	3.2µM*	4.3µM*	/	1.6µM*	-28%	?
O=c1c2cc(-c3ccccc3)sc2ncn1-n1cccc1	1.8µM*	-18%	?	1.8µM*	-7%	?
Cc1nn2c(=O)cc(COC(=O)c3ccc(NC(=O)COc4ccccc4F)cc3)nc2s1	/	1%	/	/	/	/
Cc1ccc(C)c(OCC(=O)Nc2cccc(S(=O)(=O)NC3=NCCCCC3)c2)c1	-1%	-1%	/	2%	/	-14%
COc1ccc(/C=C/C(=O)c2ccc(NC(=O)c3cccs3)cc2)cc1OC	?	13µM*	16µM*	?	4%	?
O=c1[nH]c2ccccc2nc1Cc1ccccc1	1%	0%	2%	5%	-2%	0%
Cc1ccc(S(=O)(=O)N2CCC(C(=O)OC(C)C(=O)NCc3ccccc3)CC2)cc1C (stereo not given)	-1%	4%	/	-2%	/	-1%
O=C(Nc1cccc(Cl)c1)c1ccc2c(c1)OCCO2	1.3µM*	1.1µM*	/	1.8µM*	/	2.1µM*
CCCCCC(=O)Nc1cccc(C2=NOC3(C2)C[C@H](C(N)=O)N(C(=O)CCCCC)C3)c1 (stereo not given in full)	-4%	-4%	/	-7%	/	-9%
O=C(c1cc(COc2c(F)cccc2F)on1)N1CCC(c2ccccc2F)C1 (stereo not given)	29%	15µM*	/	?	-3%	?
O=C(Nc1ccc(-c2nc3ccccc3[nH]2)cc1)c1ccco1	0.71µM*	4.3µM*	6.3µM*	2.2µM*	?	1.8µM*
Cc1ccccc1-n1c(C)nnc1SCc1nc2ccccc2s1	15%	4.8µM*	2%	28%	-3%	?
CC(C)C(NC(=O)C1CCCCC1)C(=O)Nc1ccc2c(c1)OCCO2 (stereo not given)	1.1µM*	6µM*	36%	2µM*	-8%	?
C=CCc1ccccc1OCc1nc2ccccc2n1CC	/	?	-12%	/	/	/
CCOC(=O)CSc1ncnc2c1cnn2-c1ccc(C)cc1	14%	?	25%	16%	4%	?
Cn1c(=O)n(CCOc2ccc([N+](=O)[O-])cc2)c2ccccc21	15%	?	/	11%	/	8%
COc1cccc(/C=c2\sc3nc(-c4cccs4)nn3c2=O)c1OC	0%	8.5µM*	17%	-3%	-4%	2%
SMILES	NPC1 promoter act	FLuc counter	SMN2 splice enh	Rab9 promoter act	Luc counter	ELG1 genotoxic
Cc1nn(-c2ccccc2)c(-n2cccc2)c1C(=O)NCCc1ccc(Cl)cc1	/	-2%	-67%	/	/	/
COc1cccc(NC(=O)CN(C)CC(=O)Nc2ccc(Cl)cc2[N+](=O)[O-])c1	-1%	2%	-16%	-2%	1%	-6%
COc1ccc(NC(=O)c2nnn(CC(=O)Nc3ccc4c(c3)OCO4)c2N)cc1OC	-5%	-5%	/	-4%	/	0%[9.26 µM]
CCn1c(Sc2ccc([N+](=O)[O-])cn2)nnc1-c1ccco1	0%	1%	/	-11%	-1%	0%
CC(=O)Nc1ccc(OS(=O)(=O)c2ccccc2C)cc1	0%	0%	/	15%	-3%	3%
COc1ccc(C(=O)Nc2ccc(N3CCCC3)cc2)cc1OC	3.5µM*	5.4µM*	/	4µM*	/	?
Cc1cccc(Nc2nnc(SCC(=O)Nc3cccnc3Cl)s2)c1	5%	6µM*	-2%	11%	-25%	5%
CCCCCc1ccc(-c2cn(Cc3cccc(OC)c3)nn2)cc1	-5%	?	/	0%	/	-1%
CCOc1ccc(C(=O)Nc2onc3c2CCCC3)cc1	/	0.3µM*	2.8µM*	/	/	/
CCc1nnc(NC(=O)c2sc3nc4c(cc3c2N)CCCCC4)s1	2.2µM*	1.7µM*	8.9µM*	1.6µM*	-1%	?
Cc1nc(NC(=S)NC(=O)c2ccccc2)sc1C	4µM*	?	/	3.2µM*	/	?
Cc1ccc2oc(/N=C(\N)NC(=O)C(C)(C)C)nc2c1	-22%	0.076µM*	/	-30%	/	7%
COc1cccc(Cn2c(=O)c(-c3ccccc3)nc3cnc(N(C)C)nc32)c1	/	/	-2%	/	-3%	/
O=C(N/N=C/c1ccc[nH]1)c1c[nH]c2ccccc12	-45%	15µM*	/	-60%	/	9%
N#C/C(=C\c1ccc(OCc2cccc(C(=O)O)c2)cc1)C(=O)NCc1ccco1	0.35µM*	30µM*	/	0.1µM*	/	?
CC(CNC(=O)c1cc(COc2ccc3ncccc3c2)on1)c1ccccc1 (stereo not given)	-12%	-17%	/	-17%	/	-19%
Cc1cc(/C=C2/C(=N)N3C(=NC2=O)SN=C3S(C)(=O)=O)c(C)n1-c1ccc(F)cc1	30%	1.5µM*	?	14%	14%	?
Cc1ccc(-n2ncc3c(N4CCCCCC4)ncnc32)cc1	/	0.12µM*	/	/	/	/
Cn1cnnc1SCC(=O)Nc1ccc2nc(SCc3ccccc3F)sc2c1	2.8µM*	6.7µM*	?	1.6µM*	0%	?
COCCNC(=O)NC(=O)CN1C(=O)NC(Cc2c[nH]c3ccccc23)C1=O (stereo not given)	-2%	2%	/	2%	/	-1%
CCN1CCN(c2ncnc3c2cnn3-c2ccc(C)cc2)CC1	/	11µM*	/	/	/	/
NS(=O)(=O)c1cccc(NC(=O)c2cc(=O)c3ccccc3o2)c1	-1%	-9%	/	-1%	/	-1%
C=CCN1C(=O)S/C(=C\c2ccc3c(c2)n(C)c(=O)n3C)C1=O	9%	-13%	?	21%	-3%	?
CCOC(=O)CCN(c1ccccc1)S(=O)(=O)c1cc(-c2cc(C)no2)ccc1C	/	-11%	/	/	/	/
CSc1nncc(-c2ccccc2)n1	-1%	-10%	7%	13%	-6%	6%
Nc1nc(=O)n(C2OC(CO)C(O)C2O)cc1Cl (stereo not given)	/	/	-11%	/	-4%	/
COC(=O)c1ccccc1NC(=O)[C@@H]1CCC(=O)N1C1OC(=O)c2c1ccc(OC)c2OC (stereo not given in full)	0%	1%	/	-3%	/	0%
